An excerpt weighted towards active compounds, which were near 6.8% of everything screened.
MCF10A rerep: induces DNA re-replication in MCF 10a normal breast cells. hit rate 2.9% among 350,000. AID 624296. MCF 10A DNA re-replication, Hoechst nuclear intensity, 48 h. Potency, µM (titrated, usually from 46.1 µM), inactives show at the highest dose activity, positive = re-replication, usual class: activators; note: % of control where 0% means no effect; nearly all actives have a fitted effect of over 50% in size
KB-V1 MDR tox: KB-V1 MDR subline cytotoxicity; KB-V1 MDR cells viability, CellTiter-Glo, 72 h; Potency, µM (series often up to 46.1 µM), actives largely listed as cytotoxic; hit rate 3.4% among 400,000; AID 1347076; note: % is set by controls: 0 for no effect and ±100 for the full control effect; nearly all actives have a fitted effect of over 60% in size
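Cytotoxicity via CellTiter-Glo luminescence after 72 h compound exposure at 37 degrees C. Cells: drug-selected KB-V1 line, DMEM phenol-red free plus 10% FBS. Compounds tested at multiple concentrations; normalized data fitted to concentration-effect curves.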
SW480 rereplic: inducers of DNA re-replication in SW480 colon cancer cells | Potency, µM (top dose mostly 46.1 µM), without a hit: top-dose re-replication activation, actives largely listed as activators | AID 624297 | SW480 DNA re-replication, Hoechst DNA content imaging, 48 h | hit rate 1.8% among 340,000; note: % of control where 0% means no effect; nearly all actives have a fitted effect of over 55% in size
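SW480 cells exposed to compounds for 48 hr at 37 C, 5% CO2, then Hoechst-stained 40 min. Nuclear DNA content imaged by fluorescence scanning (405 nm excitation, 500-530 nm emission); re-replication scored as increased high-intensity nuclei.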
KB-3-1 cytotox: kills parental KB-3-1 adenocarcinoma cells. KB-3-1 viability, CellTiter-Glo ATP luminescence, 72 h. Potency, µM (series often up to 46.1 µM), most hits filed as cytotoxic. hit rate 1.4% among 400,000; note: % is set by controls: 0 for no effect and ±100 for the full control effect; nearly all actives have a fitted effect of over 60% in size
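Using CellTiter-Glo luminescence, growth of non-resistant KB-3-1 adenocarcinoma cells is assessed 72 h after pin-tool compound addition at 37 °C. Normalized responses across the concentration series yield fitted curves.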
PINK1 modulator: modulators of PINK1 expression; PINK1 immunofluorescence, high-content cytometry, 24 h; Potency, µM (series often up to 76.6 µM), for the others: at the top dose activation (PINK1 increase), most hits filed as activators; hit rate 0.2% among 410,000; active = well fitted activation curve with a large enough effect; inconclusive = small, poorly fitted or top-dose-only effect; cell line not stated here; note: % of control where 0% means no effect; nearly all actives have a fitted effect of over 65% in size
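Stable cell line, 250 cells/well, 12 h attachment; compounds pinned at 5 concentrations, 24 h; CCCP control. Fixed with nuclear dye, primary antibodies 12 h at 10 degrees C, secondary plus cell stain; laser-scanning cytometer read.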
PTAP TSG101 blk: blocks PTAP/TSG101 interaction to inhibit HIV-1 budding; 340,000 tested, under 10 active; Potency, µM (titrated, usually from 115 µM), without a hit: at the top dose activity change, negative = inhibition, most hits filed as inhibitors; Fluorescence polarization, FITC-PTAP peptide / Tsg101 binding; Q99816; active = well fitted inhibition curve with a large enough effect in the main read-out, with a control signal flat, not every such curve was filed as active; inconclusive = small, poorly fitted or top-dose-only effect, or effect the other way, or a change in a side signal; inactive = no such curve, though single readings can be large or run the other way; note: % of control where 0% means no effect
Target sequence (Q99816 whole entry, looked up): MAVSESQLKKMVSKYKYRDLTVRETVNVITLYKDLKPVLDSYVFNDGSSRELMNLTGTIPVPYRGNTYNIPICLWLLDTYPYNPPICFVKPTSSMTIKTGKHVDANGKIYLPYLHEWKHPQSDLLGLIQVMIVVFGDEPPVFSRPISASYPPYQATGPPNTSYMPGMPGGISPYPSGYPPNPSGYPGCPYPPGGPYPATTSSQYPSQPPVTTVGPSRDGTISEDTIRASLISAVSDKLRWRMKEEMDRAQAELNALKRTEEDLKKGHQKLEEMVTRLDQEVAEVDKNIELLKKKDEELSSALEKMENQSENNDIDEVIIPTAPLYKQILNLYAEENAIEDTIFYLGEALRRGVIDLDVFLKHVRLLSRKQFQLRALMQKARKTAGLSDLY
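Steps: Tsg101 binding domain dispensed (10 uM final), compounds pinned in DMSO, FITC-labeled PTAP-motif peptide added (50 nM final); after 20 min binding at room temperature, polarization measured.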
Numbers without * were called inactive; i = inactive; ? = inconclusive; / = not tested or not shown; [ ] = dose if it differs, or a comment. Unless noted, calls come from the whole dose curve; as a rule, active = well fitted curve in the direction sought with a large enough effect; inconclusive = small, poorly fitted or top-dose-only effect, or another doubt; inactive = no such curve, though single readings can be large; an effect the other way counts as inactive or inconclusive. Potency is the fitted concentration of half-maximal effect.

SMILES	MCF10A rerep	KB-V1 MDR tox	SW480 rereplic	KB-3-1 cytotox	PINK1 modulator	PTAP TSG101 blk
Cc1ccc(S(=O)(=O)Oc2ccc(N3C(=O)C4C5CCC(C5)C4C3=O)cc2)cc1 (stereo not drawn)	?	i	14%	i	9%	-5%
Cc1ccc(CN2CCc3nnc(C(NS(C)(=O)=O)C(C)C)n3CC2)cc1C (stereo not drawn)	/	/	/	/	0%	/
C=CCc1c(C)nc(-c2ccccc2)nc1N/N=C(\C)c1ccccc1	7%	?	3%	i	0%	-1%
CCN(CC)S(=O)(=O)c1cc(NC(=O)CCCOc2ccc(C(C)=O)cc2)ccc1C	16%	2.9µM*	-2%	?	-3%	-4%
CCCS(=O)(=O)N1CCCC(c2nc(-c3ccc(OC)cc3)no2)C1 (stereo not drawn)	10%	13µM*	6%	i	/	-6%
CCOc1cc(C(=O)Nc2ccc3nc(Nc4cccc(Cl)c4)cc(C)c3c2)cc(OCC)c1OCC	/	i	/	i	0%	/
O=C(CSc1nnc2c(n1)[nH]c1ccccc12)N1CCCCC1	-3%	i	-19%	i	2%	-3%
CC(C)Nc1nc2nonc2nc1Nc1ccccc1	?	?	108%	18µM*	?	-6%
CC1CCCCN1CCCOC(=O)c1ccccc1 (stereo not drawn)	?	/	4%	/	/	/
CCn1nc(NC(=O)Cc2ccc(OC)cc2)c2cc3cccc(C)c3nc21	4.1µM*	i	?	i	1%	-4%
CCn1c(=O)n(CC)c2cc(S(=O)(=O)N3CCC(c4ccccc4)CC3)ccc21	-5%	23µM*	-2%	i	-3%[38.3 µM]	-4%
O=S(=O)(/N=C(/Sc1ccccc1)c1ccccc1)c1ccc(Cl)cc1	/	?	/	?	2%	/
Cc1ccc(CNC(=O)C2CC(c3ccccc3F)=NO2)cc1 (stereo not drawn)	3.3µM*	i	?	i	5%	-1%
O=C(c1ccc2c(=O)n(C3CCCC3)c(=S)[nH]c2c1)N1CCCCCC1	-1%	7.3µM*	-3%	?	4%	-1%
Cn1cccc1/C=C1\SC(=Nc2cccc(O)c2)NC1=O	9.2µM*	i	60%	?	9%	-2%
Cc1ccc(-n2nc(C)c3c(C)cc(=O)n(CC(=O)N4CCCc5ccccc54)c32)cc1	/	i	/	i	1%	/
Cc1ccc(C(=O)CSc2nc(C)cc(C)c2C(N)=O)cc1	154%	16µM*	-27%	i	/	1%
CCc1nccn1C(=O)c1cnn2c(C(F)F)cc(-c3ccc(C)cc3)nc12	18µM*	?	?	?	-4%	1%
O=C(Nc1cccc(C(F)(F)F)c1)c1cc2c(=O)c3ccccc3oc2nc1C(F)(F)F	8%	21µM*	-2%	i	?	-1%
COc1ccc2cc(C(C)C(=O)O)ccc2c1 (stereo not drawn)	-3%	i	-55%	i	-1%	2%
N#Cc1ccc(C(=O)CSc2nnc(-c3ccc(C(F)(F)F)cn3)s2)cc1	26%	i	3.3µM*	i	1%	0%
CCNC(=S)N/N=C1\C(=O)c2cccc3cccc1c23	21µM*	i	-3%	i	1%	-6%
CC(NC(=O)/C(C#N)=C/c1ccc(N2CCOCC2)cc1)c1ccccc1 (stereo not drawn)	21µM*	i	?	i	1%	-1%
O=c1cc(-c2ccccc2)oc2cccc(O)c12	-7%	i	-9%	i	2%	-5%
CCS(=O)(=O)N1CCc2cc(C(=O)NCCc3ccccc3)ccc21	/	i	/	i	1%	/
